# Source: PubChem BioAssay (EPA / NIEHS)
# “And” between values parts separate entries of the source, which are not always exact repeats. Equal values may be shown once. Some structures have more than one record in an assay (separate samples or runs), and their calls can disagree. The source made the active and inactive calls. The calls were made as follows: active = hit-call score of the fitted dose curve at least 0.9, where 1 is the maximum; inactive = score below 0.9.
# Read-out: E-selectin (Homo sapiens) (UniProt P16581)
# Assay: BSK_LPS_Eselectin: BioMAP Diversity Plus: LPS Assay for Eselectin Biomarker Activity (AID 2283077)
# Details: primary human HUVEC with PBMC; actives raise or lower the signal
# Procedure: BSK_LPS is a cell-based, multiplexed-readout assay that uses umbilical vein endothelium and peripheral blood mononuclear cells, a human vascular primary cell co-culture, with measurements taken at 24 hours after chemical dosing in a 96-well plate.BSK_LPS_Eselectin is an assay component measured in the BSK_LPS assay. It measures E-selectin antibody related to regulation of gene expression using ELISA technology.Data from the assay component BSK_LPS_Eselectin was analyzed into 1 assay endpoint. This assay endpoint, BSK_LPS_Eselectin, was analyzed with bidirectional fitting relative to DMSO as the negative control and baseline of activity. Using a type of binding reporter, gain or loss-of-signal activity can be used to understand changes in the signaling as they relate to the gene SELE. Furthermore, this assay endpoint can be referred to as a primary readout, because this assay has produced multiple assay endpoints where this one serves a signaling function. To generalize the intended target to other relatable targets, this assay endpoint is annotated to the cell adhesion molecules intended target family, where the subfamily is selectins.
# The levels of cell surface (or secreted, indicated by the prefix "s") biomarker endpoints were measured by ELISA. Overt cytotoxicity to cells in confluent adherent cultures (all systems other than the BT system) was assessed by measuring total protein levels using sulforhodamine B (SRB) staining in parallel cultures at the time of biomarker measurements, indicated as SRB endpoints. For proliferation assays for adherent cell types, individual cell types are cultured at sub-confluence and relative cell numbers quantified by SRB staining at time points optimized for each system (48 h: 3C and CASM3C systems; 72 h: BT and HDF3CGF systems; 96 h: SAg system). SRB was performed by staining cells with 0.1% SRB after fixation with 10% TCA and reading wells at 560 nm.Viability and proliferation of PBMC (T cells) was quantified by Alamar Blue reduction for the SAg and BT systems. For PBMC viability (referred to as PBMC Cytotoxicity within the assay endpoint names), cells were plated (75,000/well in a 96-well plate) and then chemical samples added for 1 h before addition of activators, SEB and TSST-1 (20 ng/mL final concentration each). Cells were incubated for 90 h. Then, Alamar Blue (20 uL/well) (Invitrogen, Cat DAL1100) was added for 6 h, and the plates were read with a fluorescence microplate reader at 546/580 nm (excitation/emission). For PBMC proliferation, cells were plated and activated as above but incubated for only 16 h prior to addition of Alamar Blue. Plates were read after 6 h.
# Chain of E-selectin (Homo sapiens) (P16581 whole entry, looked up): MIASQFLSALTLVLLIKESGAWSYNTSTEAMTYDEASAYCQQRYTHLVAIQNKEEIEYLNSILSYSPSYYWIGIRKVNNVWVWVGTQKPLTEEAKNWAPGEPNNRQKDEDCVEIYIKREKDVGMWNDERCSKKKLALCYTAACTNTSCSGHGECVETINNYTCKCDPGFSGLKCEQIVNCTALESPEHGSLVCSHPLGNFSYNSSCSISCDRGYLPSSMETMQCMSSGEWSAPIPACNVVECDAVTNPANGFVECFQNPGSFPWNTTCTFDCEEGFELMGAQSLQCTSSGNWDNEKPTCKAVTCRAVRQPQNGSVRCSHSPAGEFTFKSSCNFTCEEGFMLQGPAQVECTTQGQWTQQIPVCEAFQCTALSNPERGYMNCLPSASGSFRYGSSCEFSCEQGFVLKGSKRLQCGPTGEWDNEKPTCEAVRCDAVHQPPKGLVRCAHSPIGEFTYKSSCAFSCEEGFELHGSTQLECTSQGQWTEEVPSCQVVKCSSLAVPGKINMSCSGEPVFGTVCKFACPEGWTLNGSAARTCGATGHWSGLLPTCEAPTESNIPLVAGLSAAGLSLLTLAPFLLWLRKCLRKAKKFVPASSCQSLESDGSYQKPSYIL
Compound,outcome,AC50
CC(CCC(=O)O)(c1ccc(O)cc1)c1ccc(O)cc1,inactive,–
CC1(C)CC(O)CC(C)(C)N1[O],inactive,–
C[N+](C)(C)CCCNS(=O)(=O)C(F)(F)C(F)(F)C(F)(F)C(F)(F)C(F)(F)C(F)(F)C(F)(F)C(F)(F)F,inactive,48.1 µM (active)
C=CC(=O)OCCCCCCOC(=O)C=C,–,9.18 µM (active)
CC(C)c1cccc(C(C)C)c1N,inactive,–
Nc1cccc(N)n1,inactive,–
C=CC(=O)OCCCCCCCC(C)C,inactive,–
C=CC(=O)NCOCCCC,inactive,–
COc1ccc(C(=O)/C(Br)=C\C(=O)O)cc1,–,25.3 µM (active) and 30.3 µM (active)
CCCCCCCCC(CO)CCCCCC (stereo not given),inactive,–
C=CC(=O)NC(C)(C)C,inactive,–
CC/C=C\C/C=C\C/C=C\CCCCCCCC(=O)OC,–,30.1 µM (active)
O=C(Oc1ccccc1)c1ccccc1C(=O)Oc1ccccc1,inactive,–
O=C(Cl)c1c(Cl)c(Cl)c(C(=O)Cl)c(Cl)c1Cl,inactive,–
CCOC(=O)C1=NN(c2ccc(Cl)cc2Cl)C(C)(C(=O)OCC)C1 (stereo not given),inactive,–
CCCCCCC=O,inactive,–
COC(OC)(C(=O)c1ccccc1)c1ccccc1,inactive,–
Oc1ccc(/C=C/c2cc(O)cc(O)c2)cc1,inactive,–
CCN1CN(CC)CN(CC)C1,inactive,–
C1CNCCN1,inactive,–

Compound,outcome,AC50
CC(C)CCCCCOC(=O)CS,inactive,–
CCCCCCCCCCCC(C)=O,–,23.9 µM (active)
Clc1cc(Cl)c(Cl)c(Cl)c1Cl,inactive,–
c1ccc2sc(SSN3CCOCC3)nc2c1,inactive,–
Cc1ccc([N+](=O)[O-])cc1N,inactive,–
CCOC(=O)/C=C\C(=O)OCC,inactive,–
CCc1cccc(C)c1N(C(=O)CS(=O)(=O)O)C(C)COC (stereo not given),inactive,–
Cc1c(O)cccc1O,inactive,–
CCCCCCCO,inactive,–
CCCCCCCCCCCC(=O)N(C)CC(=O)O,inactive,–
CCCCCCOC(=O)CCCCC(=O)OCCCCCC,inactive,–
CCC1(C)C(=O)N(Cl)C(=O)N1Cl (stereo not given),inactive,–
Nc1nc(N)nc(-c2ccccc2)n1,inactive,–
c1ccc2c(c1)[nH]c1ccccc12,inactive,–
Oc1c(Cl)cc(Cl)c(Cl)c1Cl,–,30.7 µM (active)
CC(Cl)COP(=O)(OCC(C)Cl)OCC(C)Cl (stereo not given),inactive,–
CC=C(C)C=CC=C(C)C,inactive,–
CC=C(C)C(C)=O,inactive,–
Fc1ccc(Br)cc1,inactive,–
